# This is part of a sample that, as a whole, favours compounds with a hit. Of some 79,000 tested, about 15% had one in any assay. Values without a mark were called inactive. The source made the active and inactive calls. Rule as the data show it: active = growth inhibition above about 70%; inactive = the rest.
# What was measured:
# [1] = NCI Yeast Anticancer Drug Screen. Data for the rad52 strain (AID 147);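 also: 0% = growth of vehicle-treated control cultures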; details: S. cerevisiae rad52 mutant growth inhibition, stronger effect = higher value
# Method in brief: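 Screen used a yeast mutant impaired in DNA repair. After compound exposure, growth was measured. Values reflect inhibition compared with vehicle-treated cells.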
# [2] = NCI Yeast Anticancer Drug Screen. Data for the wt1 strain (AID 149);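 also: 0% = growth of vehicle-treated wt1 cultures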; details: S. cerevisiae wt1 strain (SPY 50644) growth inhibition, stronger effect = higher value
# Method in brief: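 Readout: yeast growth inhibition, normalised to vehicle controls, in the wt1 strain exposed to test compounds.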
# [3] = NCI Yeast Anticancer Drug Screen. Data for the rad50EPP+ strain (AID 151);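 also: 0% = growth of vehicle-treated control cultures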; details: S. cerevisiae rad50 mutant strain, stronger effect = higher value
# Method in brief: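 Exposing the rad50EPP+ strain to each compound, growth was compared with vehicle-only cultures to give inhibition.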
# [4] = NCI Yeast Anticancer Drug Screen. Data for the mgt1 strain (AID 153); details: S. cerevisiae mgt1 mutant growth inhibition, stronger effect = higher value
# Method in brief: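 Genetically defined yeast (mgt1) treated with compound; inhibition of growth expressed against vehicle-treated controls.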
# [5] = NCI Yeast Anticancer Drug Screen. Data for the rad50 strain (AID 155);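 also: 0% = growth of vehicle-only cultures of the same strain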; details: S. cerevisiae rad50 strain growth inhibition, stronger effect = higher value
# Method in brief: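 Compounds were tested on a yeast strain with an engineered DNA damage repair alteration; the reported value is growth inhibition normalised to vehicle treatment.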
# [6] = NCI Yeast Anticancer Drug Screen. Data for the mec2-1 strain (AID 157); details: S. cerevisiae mec2-1 strain, stronger effect = higher value
# Method in brief: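 Readout is yeast growth inhibition, normalised to vehicle-treated controls, in the mec2-1 strain exposed to compound.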
# [7] = NCI Yeast Anticancer Drug Screen. Data for the rad14 strain (AID 159);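 also: 0% = growth of vehicle-treated control cultures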; details: S. cerevisiae rad14 strain growth inhibition, stronger effect = higher value
# Method in brief: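 Compound-treated yeast with a defined DNA-repair lesion; growth inhibition normalised to vehicle-treated cultures.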
# [8] = NCI Yeast Anticancer Drug Screen. Data for the sgs1 mgt1 strain (AID 161);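 also: 0% = growth of cultures given vehicle only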; details: S. cerevisiae sgs1 mgt1 strain, stronger effect = higher value
# Method in brief: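 Compounds are added to genetically altered yeast, and growth is compared with cultures given vehicle alone to give percent inhibition.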
# [9] = NCI Yeast Anticancer Drug Screen. Data for the CLN2oe strain (AID 163);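 also: 0% = growth of vehicle-only control cultures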; details: S. cerevisiae CLN2oe strain, stronger effect = higher value
# Method in brief: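 Values reflect how much compound exposure reduced yeast growth, referenced to vehicle-exposed cells. Assay organism is a strain with a defined genetic change affecting cell-cycle control.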
# [10] = NCI Yeast Anticancer Drug Screen. Data for the cln2 rad14 strain (AID 165);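 also: 0% = growth equal to vehicle treated cultures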; details: S. cerevisiae cln2 rad14 strain, stronger effect = higher value
# Method in brief: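 Relative to vehicle controls, growth inhibition of compound-treated cln2 rad14 yeast was recorded.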
# [11] = NCI Yeast Anticancer Drug Screen. Data for the bub3 strain (AID 167); details: S. cerevisiae bub3 mutant strain, stronger effect = higher value
# Method in brief: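 Growth of a checkpoint-deficient yeast mutant is measured after compound exposure. Values represent inhibition relative to vehicle.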
# [12] = NCI Yeast Anticancer Drug Screen. Data for the wt2 strain (AID 169);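 also: 0% = growth of vehicle-treated yeast cultures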; details: S. cerevisiae wt2 strain growth inhibition, stronger effect = higher value
# Method in brief: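 Values express reduction in yeast growth under compound treatment, referenced to vehicle-treated cells.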
# [13] = NCI Yeast Anticancer Drug Screen. Data for the mlh1 strain (AID 171);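 also: 0% = growth of vehicle-treated control cultures of the same strain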; details: S. cerevisiae mlh1 strain growth inhibition, stronger effect = higher value
# Method in brief: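 Steps: expose the defined-mutant yeast strain to compound; expose a parallel culture to vehicle; measure growth; express compound effect as inhibition relative to the vehicle culture.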
# [14] = NCI Yeast Anticancer Drug Screen. Data for the sgs1 strain (AID 173);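 also: 0% = growth of vehicle-only control cultures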; details: S. cerevisiae sgs1 mutant, stronger effect = higher value
# Method in brief: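 Treat defined-mutant yeast with compound; measure growth; calculate inhibition relative to vehicle-treated cells.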
# [15] = NCI Yeast Anticancer Drug Screen. Data for the mlh1 rad18 strain (AID 175); details: S. cerevisiae mlh1 rad18 strain growth inhibition, stronger effect = higher value
# Method in brief: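 Test agents were incubated with a yeast strain of defined genotype (DNA damage repair defect). Inhibition of growth was derived by comparison with vehicle-exposed cultures.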
# [16] = NCI Yeast Anticancer Drug Screen. Data for the rad18 strain (AID 177); details: S. cerevisiae rad18 mutant growth inhibition, stronger effect = higher value
# Method in brief: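 A genetically defined yeast mutant impaired in DNA damage repair was treated with test compounds, then its growth was measured against cultures receiving vehicle alone.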
# [17] = at 5.0 µM (retest, dose inferred, filed as 0.5)
# [18] = at 50.0 µM (retest, dose inferred, filed as 5.0)
smiles,measurement,setting,value
Nc1ccn(C2OC(CO)C3[O][Sn]([c]4ccccc4)([c]4ccccc4)[O]C32)c(=O)n1 (stereo not drawn),growth inhibition,[1]; at 1.2 µM,3%
same,growth inhibition,[1]; at 3.7 µM,3%
same,growth inhibition,[1]; at 11.0 µM,21%
same,growth inhibition,[1]; at 33.0 µM,46%
same,growth inhibition,[1]; at 100.0 µM,84% (active)
same,growth inhibition,[2]; at 1.2 µM,-1%
same,growth inhibition,[2]; at 3.7 µM,-1%
same,growth inhibition,[2]; at 11.0 µM,1%
same,growth inhibition,[2]; at 33.0 µM,9%
same,growth inhibition,[2]; at 100.0 µM,53%
same,growth inhibition,[3]; at 1.2 µM,1%
same,growth inhibition,[3]; at 3.7 µM,-5%
same,growth inhibition,[3]; at 11.0 µM,-1%
same,growth inhibition,[3]; at 33.0 µM,6%
same,growth inhibition,[3]; at 100.0 µM,13%
same,growth inhibition,[4]; at 1.2 µM,7%
same,growth inhibition,[4]; at 3.7 µM,3%
same,growth inhibition,[4]; at 11.0 µM,-3%
same,growth inhibition,[4]; at 33.0 µM,30%
same,growth inhibition,[4]; at 100.0 µM,85% (active)
same,growth inhibition,[5]; at 1.2 µM,4%
same,growth inhibition,[5]; at 3.7 µM,-1%
same,growth inhibition,[5]; [17],-5%
same,growth inhibition,[5]; at 11.0 µM,26%
same,growth inhibition,[5]; at 33.0 µM,61%
same,growth inhibition,[5]; [18],51%
same,growth inhibition,[5]; at 50.0 µM,95.4% (active)
same,growth inhibition,[5]; at 100.0 µM,84% (active)
same,growth inhibition,[6]; at 1.2 µM,0%
same,growth inhibition,[6]; at 3.7 µM,3%
same,growth inhibition,[6]; [17],-6%
same,growth inhibition,[6]; at 11.0 µM,4%
same,growth inhibition,[6]; at 33.0 µM,17%
same,growth inhibition,[6]; [18],34%
same,growth inhibition,[6]; at 50.0 µM,95.5% (active)
same,growth inhibition,[6]; at 100.0 µM,52%
same,growth inhibition,[7]; at 1.2 µM,1%
same,growth inhibition,[7]; at 3.7 µM,1%
same,growth inhibition,[7]; at 11.0 µM,3%
same,growth inhibition,[7]; at 33.0 µM,22%
same,growth inhibition,[7]; at 100.0 µM,78% (active)
same,growth inhibition,[8]; [17],-12%
same,growth inhibition,[8]; [18],65%
same,growth inhibition,[8]; at 50.0 µM,86.2% (active)
same,growth inhibition,[9]; at 1.2 µM,1%
same,growth inhibition,[9]; at 3.7 µM,-1%
same,growth inhibition,[9]; at 11.0 µM,9%
same,growth inhibition,[9]; at 33.0 µM,11%
same,growth inhibition,[9]; at 100.0 µM,60%
same,growth inhibition,[10]; [17],-26%
same,growth inhibition,[10]; [18],-9%
same,growth inhibition,[10]; at 50.0 µM,92.1% (active)
same,growth inhibition,[11]; at 1.2 µM,1%
same,growth inhibition,[11]; at 3.7 µM,1%
same,growth inhibition,[11]; [17],-18%
same,growth inhibition,[11]; at 11.0 µM,3%
same,growth inhibition,[11]; at 33.0 µM,19%
same,growth inhibition,[11]; [18],41%
same,growth inhibition,[11]; at 50.0 µM,95.9% (active)
same,growth inhibition,[11]; at 100.0 µM,75% (active)
same,growth inhibition,[12]; at 1.2 µM,0%
same,growth inhibition,[12]; at 3.7 µM,0%
same,growth inhibition,[12]; at 11.0 µM,5%
same,growth inhibition,[12]; at 33.0 µM,31%
same,growth inhibition,[12]; at 100.0 µM,79% (active)
same,growth inhibition,[13]; at 1.2 µM,-1%
same,growth inhibition,[13]; at 3.7 µM,0%
same,growth inhibition,[13]; at 11.0 µM,6%
same,growth inhibition,[13]; at 33.0 µM,33%
same,growth inhibition,[13]; at 100.0 µM,70% (active)
same,growth inhibition,[14]; at 1.2 µM,0%
same,growth inhibition,[14]; at 3.7 µM,0%
same,growth inhibition,[14]; at 11.0 µM,9%
same,growth inhibition,[14]; at 33.0 µM,44%
same,growth inhibition,[14]; at 100.0 µM,89% (active)
same,growth inhibition,[15]; [17],-22%
same,growth inhibition,[15]; [18],87% (active)
same,growth inhibition,[15]; at 50.0 µM,95.2% (active)
same,growth inhibition,[16]; at 1.2 µM,3%
same,growth inhibition,[16]; at 3.7 µM,8%
same,growth inhibition,[16]; at 11.0 µM,27%
same,growth inhibition,[16]; at 33.0 µM,67%
same,growth inhibition,[16]; at 100.0 µM,88% (active)

# Reference: PubChem BioAssay (NCI)
